Compound activity from PubChem.
CHT block = inhibitors of human choline transporter CHT; Q9GZV3; CHT-expressing cells, membrane potential dye, choline response; active compounds read low; B-score at 10 µM; 0.86% of 310,000 active; AID 488975;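 active = B-score over 3 SD under the library average, and starting fluorescence ratio not unusually high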;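 also: choline stimulus applied at its EC90 after an EC20 pre-addition; B-score computed on integrated fluorescence ratio after choline addition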
HDAC3 inh = human HDAC3 inhibition | 0.15% of 320,000 active | O15379 | inhibition, % at 8.3 µM | recombinant HDAC3, fluorogenic peptide/trypsin coupled, fluorescence; in the data active = inhibition above about 26%, passing the limit was not always enough
PHOSPHO1 block = inhibitors of human PHOSPHO1 phosphatase; Q8TCT1; recombinant PHOSPHO1, absorbance phosphatase assay; inhibition, % at 13.3 µM; 1.1% of 290,000 active; in the data active = inhibition above about 60%
Target sequence (Q8TCT1 whole entry, looked up): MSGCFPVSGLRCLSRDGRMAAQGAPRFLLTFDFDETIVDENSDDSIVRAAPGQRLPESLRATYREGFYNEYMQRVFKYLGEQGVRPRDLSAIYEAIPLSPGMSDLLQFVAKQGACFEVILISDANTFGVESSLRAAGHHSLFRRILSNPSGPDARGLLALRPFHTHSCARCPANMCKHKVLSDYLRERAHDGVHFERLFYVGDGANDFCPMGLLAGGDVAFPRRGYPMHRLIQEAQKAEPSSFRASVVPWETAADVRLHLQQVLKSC
TMEM16A inh = blocks the mouse calcium-activated chloride channel TMEM16A; 1.2% of 310,000 active; HEK293 TMEM16A/YFP iodide influx fluorescence, ionomycin; AID 588511; Q8BHY3; normalized B-score (activity score, 25-100; higher = stronger inhibition) at 10 µM;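 active = ratio plate-corrected score three or more library SD toward inhibition, starting fluorescence score within five deviations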;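 also: score derived from kinetic fluorescence span divided by baseline fluorescence per well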
CHT PAM = allosteric activators of human choline transporter CHT; Q9GZV3; CHT-expressing cells, membrane potential dye, choline EC20; active compounds read high; LV-AA mutant CHT in HEK293 cells; B-score at 10 µM; 0.49% of 310,000 active; AID 488977;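 active = initial fluorescence not abnormally high and integrated response B-score, plate-corrected, over 3 SD above library mean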
TMEM16A act = activators or potentiators of mouse TMEM16A chloride channel | 0.3% of 340,000 active | B-score at 10 µM | AID 623877 | Q8BHY3 | HEK293 TMEM16A/YFP-H148Q/I152L, iodide quench fluorescence; active compounds read low;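 active = fluorescence-ratio B-score plate-corrected deviation score at least 3 library SD below zero, with starting fluorescence score within 5 deviations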;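 also: channel opened by trigger with iodide after compound preincubation; score built on the fluorescence ratio of max minus min over baseline; more negative score means more quench and so TMEM16A activation or potentiation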
CHT block conf = human CHT inhibition, confirmatory screen; shares compounds with CHT block; CHT activity remaining % of control (active compounds read low), % at 10 µM; 70% of 2,400 active; AID 493221; CHT-expressing cells, choline membrane potential dye; LV-to-AA substituted CHT, HEK293 cells;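 active = choline transporter activity left, mean of duplicates at 10 µM, below buffer-only control mean minus 3 SD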;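 also: depolarization triggered by choline at its EC90 following an EC20 pre-addition; 0% = hemicholinium-3 full block and 100% = buffer-only control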
HEK293 MPD ctr = counter-screen for CHT inhibitors: effect in parental HEK293 cells; shares compounds with CHT block; membrane potential dye, choline response; active = decrease or increase beyond buffer ±3SD; membrane potential ratio readout (active if shifted either direction beyond buffer ±3SD; no single direction) at 10 µM; 4% of 2,400 active; AID 493222;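 also: parental cells lack the transporter so any hit is non-specific; ratio is peak minus trough fluorescence over baseline after EC90 choline challenge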
* marks the source's active call; other numbers are inactive results; i = inactive; . = no result shown. Most compounds without a hit are left out; they make up all but 3.2% or so of the library.

SMILES | CHT block | HDAC3 inh | PHOSPHO1 block | TMEM16A inh | CHT PAM | TMEM16A act | CHT block conf | HEK293 MPD ctr
CCN(CC)CCCC(C)NC(=O)c1c(NC(=O)c2ccccc2)sc2c1CCCC2 (centres undefined) | -7.58* | -5.3 | 24.3 | i | i | i | 39.2%* | i
C=CC(=O)N=c1sc2ccccc2n1-c1ccccc1 | -6.17* | 5.2 | 16.5 | i | i | i | 37.2%* | i
COc1cc(OC)cc(C(=O)NCC(=O)OCC(=O)Nc2ccc(C)c(S(=O)(=O)N3CCOCC3)c2)c1 | . | . | . | . | . | i | . | .
Cc1cccc(OCC(=O)OCC(=O)Nc2sccc2C(N)=O)c1 | . | 3.4 | . | . | . | i | . | .
COc1ccc(S(=O)(=O)N(Cc2ccccc2)Cc2nc(-c3ccccc3)no2)cc1 | i | 1.5 | 7.1 | i | i | i | . | .
CCOc1ccc(N2C(=O)CC(NCc3ccc(S(N)(=O)=O)cc3)C2=O)cc1 (centres undefined) | i | 0.6 | 17.7 | i | i | i | . | .
CCN1CCN(C(=O)C2=CC(c3ccc(OC)cc3)=NS(=O)(=O)N2C)CC1 | i | 4.6 | 17.6 | i | i | i | . | .
COc1ccc(-c2cc(=O)oc(-c3cccc(C)c3)n2)cc1 | -13.7* | 1.0 | 12.2 | i | i | i | i | i
O=C(CN1C(=O)S/C(=C\c2cccc(Cl)c2)C1=O)NCCCn1ccnc1 | -5.85* | 0.1 | 8.9 | i | i | i | 55.9%* | i
CCOC(=O)c1cc(NC(=O)c2ccoc2C)cc(C(=O)OCC)c1 | -6.11* | 6.4 | 9.7 | i | i | i | 39.6%* | i
Nn1c(Cc2ccccc2F)nnc1SCC(=O)Nc1cccc(S(=O)(=O)NC2=NCCCCC2)c1 | -6.1* | -7.4 | 16.1 | i | i | i | i | i
Cc1ccc(Oc2ccc(S(=O)(=O)NCC(C)(C)N3CCOCC3)cc2)cc1 | -6.4* | 5.4 | 4.0 | i | i | i | 39.8%* | i
COc1cc(CCC(=O)OCC(=O)NCc2ccc(Cl)cc2)cc(OC)c1OC | -6.53* | 4.9 | 7.7 | i | i | i | 66.1%* | i
CCC(C)NC(=O)CSc1n[nH]c(-c2cc(Cl)ccc2OC)n1 (centres undefined) | i | -4.1 | -20.0 | i | i | i | . | .
COc1ccc(/C=C2\N=C(c3ccccc3)N(c3ccc(C(=O)O)cc3)C2=O)cc1OC | -6.91* | 13.5 | 23.7 | i | i | i | 46.8%* | i
Cc1ccc(S(=O)(=O)N2CCC(C(=O)C3C(=O)CC(C)(C)CC3=O)CC2)cc1 | -6.37* | 0.1 | 32.2 | i | i | i | i | i
CSCC[C@H](NC(=O)[C@@H]1Cc2ccccc2CN1)C(=O)NC(C)c1ccccc1 (some centres undefined) | i | -4.2 | 32.4 | i | i | i | . | .
Cc1ccc([N+](=O)[O-])c(OCCN2C(=O)NC(C)(C)C2=O)c1 | i | 2.1 | -8.4 | i | i | i | . | .
CCn1c(SCC(=O)Nc2ccc(OC)cc2)nc2nc3c(cc2c1=O)COC(C)(C)C3 | -4.97* | -1.5 | 12.1 | i | i | i | i | i
O=C(COC(=O)c1ccco1)NC(c1ccccc1)c1ccccc1 | -13.8* | -0.8 | -7.7 | i | i | i | i | i
COCCNC(=S)Nc1ccccc1[N+](=O)[O-] | i | 0.1 | 32.2 | i | i | i | . | .
Cc1ccc(-c2nnc(OCC3CCCO3)c3ccccc23)cc1 (centres undefined) | -5.49* | 3.7 | 17.9 | i | i | i | 45.4%* | i
O=C(NCCCN1CCCC1)c1ccc2c(c1)N(Cc1ccccc1)CCS2 | -5.41* | -44.0 | 23.9 | i | i | i | 36.3%* | 3.96*
CCNC(=S)N(CCc1c(C)[nH]c2ccc(C)cc12)Cc1cc(OC)c(OC)c(OC)c1 | i | -6.5 | -13.5 | i | i | i | . | .
